{
  "source": "PubChem BioAssay AID624305",
  "about": "(National Center for Advancing Translational Sciences (NCATS), 2012)",
  "note": "Results filed as inconclusive are left out. Values without a mark were called inactive. Activity calls are given as the source filed them. Calls follow the shape of the dose curve; as a rule, active = well fitted activation curve with a large enough effect; inconclusive = small, poorly fitted or top-dose-only effect; inactive = no such curve, though single readings can be large or run the other way. Potency is read from the fitted curve at half-maximal effect.",
  "data": [
    {"experiment": "qHTS assay for re-activators of p53 using a Luc reporter: Hit Validation; also: nearly all actives have a fitted effect of over 75% in size; as to activation: 0% is about no effect", "details": "p53-responsive luciferase reporter cells, luminescence, H1299 line expressing heat-sensitive Ala138Val p53; series mostly up to 46.1 µM; activation: at the top concentration", "in_short": "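Hit confirmation with a 1:5 dilution series, at 37 deg C for 24 hrs, in H1299 cells co-expressing temperature-sensitive p53-A138V and p53-responsive luciferase. Nocodazole served as control; luminescence read after 10 min with detection reagent.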", "units": {"activation": "%"}, "values": [
      {"compound": "Cc1ccc2nc(SCn3nnc4ccccc4c3=O)[nH]c2c1", "Potency": "1.3 µM (active)"},
      {"compound": "Cc1cc(C)nc(SCc2csc(-c3ccccc3)n2)n1", "Potency": "13 µM (active)"},
      {"compound": "CC(C)(C)NC(=O)C(c1ccc(Cl)cc1)N(CCO)C(=O)c1snc(C(N)=O)c1N", "note": "(configuration not stated)", "activation": -2.08},
      {"compound": "COc1ccc(C(=O)O/N=C(\\N)c2ccccc2)c(OC)c1", "Potency": "0.366 µM (active)"},
      {"compound": "Cn1cc(Cl)c(C(=O)Nc2nc3ccccc3s2)n1", "Potency": "0.231 µM (active)"},
      {"compound": "Cc1cccc(-n2nc([N+](=O)[O-])c(=NC3CCN(Cc4ccccc4)CC3)n2O)c1", "activation": 19.8},
      {"compound": "ON=C1c2cc(OCCN3CCCCC3)ccc2-c2ccc(OCCN3CCCCC3)cc21", "activation": -11.5},
      {"compound": "CC(=O)c1cccc(NS(=O)(=O)N(C)C)c1", "activation": -1.04},
      {"compound": "CCc1ccc2[nH]c(=O)c(CN(CCN3CCCC3)C(=O)NC3CCCCC3)cc2c1", "activation": 4.17},
      {"compound": "Cn1c(-c2ncc(F)cc2F)cc2onc(-c3c(F)cccc3Cl)c2c1=O", "Potency": "2.59 µM (active)"},
      {"compound": "C=Cc1ccc(Cn2c(=O)n(CCCOC)c(=O)c3sccc32)cc1", "activation": -8.85},
      {"compound": "COc1ccc(-c2cc(C(F)(F)F)nc(-n3ccnc3C)n2)cc1", "activation": -38},
      {"compound": "O=C(NCCN1CCOCC1)c1cc(-c2cccs2)on1", "Potency": "23.1 µM (active)"},
      {"compound": "CNc1ccc(/C=C/C(=O)c2ccc(C)cc2)cc1[N+](=O)[O-]", "activation": 15.1},
      {"compound": "Cc1cccc(/C(N)=N/OC(=O)c2ccc3c(c2)OCO3)c1", "Potency": "9.2 µM (active)"},
      {"compound": "CCc1nnc(NC(=O)/C=C/c2ccco2)s1", "Potency": "20.6 µM (active)"},
      {"compound": "Cc1nn(-c2ccccc2)c(N)c1Sc1ccc([N+](=O)[O-])cc1", "activation": 3.12}
    ]}
  ]
}
